This is an account of results in PubChem BioAssay (NCI).

The nature of test [1]: NCI Yeast Anticancer Drug Screen. Data for the rad50 strain (AID 155).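 Also: 0% = growth of vehicle-only cultures of the same strain.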 The conditions noted are these: S. cerevisiae rad50 strain growth inhibition, active compounds read high. The procedure, abridged:
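Vehicle-treated cultures provide the reference for the growth inhibition reported for compound-exposed, repair-deficient yeast.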

Test [2] is described as follows: NCI Yeast Anticancer Drug Screen. Data for the mec2-1 strain (AID 157). The conditions noted are these: S. cerevisiae mec2-1 strain, active compounds read high. The procedure, abridged:
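Yeast mec2-1 mutant treated with compound. Readout: growth inhibition vs vehicle controls.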

The nature of test [3]: NCI Yeast Anticancer Drug Screen. Data for the sgs1 mgt1 strain (AID 161).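 Also: 0% = growth of cultures given vehicle only.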 Particulars: S. cerevisiae sgs1 mgt1 strain, active compounds read high. The procedure, abridged:
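Inhibition of yeast growth, normalised to vehicle-treated controls, is reported for a strain bearing genetic alterations in DNA damage repair.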

The nature of test [4]: NCI Yeast Anticancer Drug Screen. Data for the cln2 rad14 strain (AID 165).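 Also: 0% = growth equal to vehicle treated cultures.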 The conditions noted are these: S. cerevisiae cln2 rad14 strain, active compounds read high. The procedure, abridged: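 cln2 rad14 yeast strain; compound exposure; growth inhibition read vs vehicle controls.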
Test [5] can be described thus: NCI Yeast Anticancer Drug Screen. Data for the bub3 strain (AID 167). Particulars: S. cerevisiae bub3 mutant strain, active compounds read high. Summed up:
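Mutant yeast screening strain plus compound; vehicle-treated cultures serve as the 0% inhibition reference.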

Test [6] in a line: NCI Yeast Anticancer Drug Screen. Data for the mlh1 rad18 strain (AID 175). The conditions noted are these: S. cerevisiae mlh1 rad18 strain growth inhibition, active compounds read high. The procedure, abridged: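 Yeast w/ defined DNA-repair lesions; compound exposure; growth vs vehicle controls → % inhibition.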
The mark [7] stands for this setting: at 5.0 µM (retest, dose inferred, filed as 0.5).
Setting [8] is: at 50.0 µM (retest, dose inferred, filed as 5.0).

Structures are written as SMILES. This is part of a sample that, as a whole, favours compounds with a hit. Of some 79,000 tested, about 15% had one in any assay. Values without a mark were called inactive. Activity calls are given as the source filed them. Rule as the data show it: active = growth inhibition above about 70%; inactive = the rest.

In the case of `Fc1ccc(NC(=S)SCc2ccc(Cl)c(Cl)c2)c(F)c1`, the growth inhibition in test [1] (setting [7]) was 13%; in test [1] (setting [8]), 98% (active); in test [1] (at 50.0 µM), 98.5% (active); in test [2] (setting [7]) it was 7%; in test [2] (setting [8]) it was 99% (active); in test [2] (at 50.0 µM), 97.3% (active). Also, the growth inhibition in test [3] (setting [7]) is 6%; in test [3] (setting [8]) it was 98% (active); in test [3] (at 50.0 µM), 99.2% (active); in test [4] (setting [7]) it was -6%; in test [4] (setting [8]) it was 97% (active); in test [4] (at 50.0 µM), 98.8% (active). Also, the growth inhibition in test [5] (setting [7]) is 11%; in test [5] (setting [8]), 98% (active); in test [5] (at 50.0 µM), 99% (active); in test [6] (setting [7]), 9%; in test [6] (setting [8]), 95% (active); in test [6] (at 50.0 µM), 99% (active).

Take `Cc1ccc(N2C(=O)CCSC2=S)cc1C`: the growth inhibition in test [1] (setting [7]) is -1%; in test [1] (setting [8]) it was 87% (active); in test [1] (at 50.0 µM) it was 97.2% (active); in test [2] (setting [7]) it was 0%; in test [2] (setting [8]), 35%; in test [2] (at 50.0 µM), 80.5% (active). Further, the growth inhibition is 4% in test [3] (setting [7]); 96% (active) in test [3] (setting [8]); 98.3% (active) in test [3] (at 50.0 µM); -2% in test [4] (setting [7]); 32% in test [4] (setting [8]); 38.9% in test [4] (at 50.0 µM). Further, the growth inhibition was -5% in test [5] (setting [7]); 77% (active) in test [5] (setting [8]); 68.7% in test [5] (at 50.0 µM); -2% in test [6] (setting [7]); 98% (active) in test [6] (setting [8]); 95.4% (active) in test [6] (at 50.0 µM).

For `O=C(CCCN1CCN2Cc3[nH]c4ccccc4c3CC2C1)c1ccc(F)cc1` (configuration not stated), the growth inhibition is 5% in test [1] (setting [7]); 58% in test [1] (setting [8]); 98.8% (active) in test [1] (at 50.0 µM); 7% in test [2] (setting [7]); 73% (active) in test [2] (setting [8]); 98.7% (active) in test [2] (at 50.0 µM). The growth inhibition was 20% in test [3] (setting [7]); 92% (active) in test [3] (setting [8]); 66.8% in test [3] (at 50.0 µM); 2% in test [4] (setting [7]); 59% in test [4] (setting [8]); 95.6% (active) in test [4] (at 50.0 µM). Further, the growth inhibition in test [5] (setting [7]) was 4%; in test [5] (setting [8]), 60%; in test [5] (at 50.0 µM), 92.1% (active); in test [6] (setting [7]), 37%; in test [6] (setting [8]), 88% (active); in test [6] (at 50.0 µM) it was 99.3% (active).

As for `Cc1ccc(C(CN(C)C)C(=O)c2ccccc2)cc1C` (configuration not stated), the growth inhibition in test [1] (setting [7]) was -4%; in test [1] (setting [8]) it was 97% (active); in test [1] (at 50.0 µM) it was 4.8%; in test [2] (setting [7]), -2%; in test [2] (setting [8]), 97% (active); in test [2] (at 50.0 µM), 3.35%. In addition, the growth inhibition in test [3] (setting [7]) is -4%; in test [3] (setting [8]) it was 93% (active); in test [3] (at 50.0 µM) it was 36.3%; in test [4] (setting [7]), -3%; in test [4] (setting [8]), 42%; in test [4] (at 50.0 µM), -23.6%. Further, the growth inhibition is -2% in test [5] (setting [7]); 97% (active) in test [5] (setting [8]); 69.4% in test [5] (at 50.0 µM); -6% in test [6] (setting [7]); 98% (active) in test [6] (setting [8]); 27.4% in test [6] (at 50.0 µM).

For the compound `CC(/C=C1\CCC(CN(C)C)C1=O)c1cccc(Br)c1` (configuration not stated), the growth inhibition in test [1] (setting [7]) was -11%; in test [1] (setting [8]), 97% (active); in test [1] (at 50.0 µM), 93.8% (active); in test [2] (setting [7]) it was -1%; in test [2] (setting [8]) it was 99% (active); in test [2] (at 50.0 µM), 94% (active). The growth inhibition in test [3] (setting [7]) is 5%; in test [3] (setting [8]), 97% (active); in test [3] (at 50.0 µM), 93.5% (active); in test [4] (setting [7]), 16%; in test [4] (setting [8]) it was 98% (active); in test [4] (at 50.0 µM), 92.2% (active). Also, the growth inhibition was 18% in test [5] (setting [7]); 99% (active) in test [5] (setting [8]); 92.7% (active) in test [5] (at 50.0 µM); 7% in test [6] (setting [7]); 98% (active) in test [6] (setting [8]); 91.6% (active) in test [6] (at 50.0 µM).

Take `Cc1cc(=O)oc2c3c(ccc12)OC(c1ccc(Br)cc1)CC3=O` (configuration not stated): the growth inhibition in test [1] (setting [7]) was 28%; in test [1] (setting [8]), 24%; in test [1] (at 50.0 µM), 6.65%; in test [2] (setting [7]), 15%; in test [2] (setting [8]), 12%; in test [2] (at 50.0 µM), -7.8%. Moreover, the growth inhibition is 19% in test [3] (setting [7]); 20% in test [3] (setting [8]); 6.8% in test [3] (at 50.0 µM); 11% in test [4] (setting [7]); 27% in test [4] (setting [8]); -12.8% in test [4] (at 50.0 µM). The growth inhibition was 24% in test [5] (setting [7]); 23% in test [5] (setting [8]); -3% in test [5] (at 50.0 µM); 22% in test [6] (setting [7]); 15% in test [6] (setting [8]); -6.6% in test [6] (at 50.0 µM).

As for `COc1ccccc1NC(=O)/C(=C/c1ccccc1)C(C)=O`, the growth inhibition in test [1] (setting [7]) was -1%; in test [1] (setting [8]), 12%; in test [1] (at 50.0 µM) it was 48.6%; in test [2] (setting [7]), -2%; in test [2] (setting [8]), -2%; in test [2] (at 50.0 µM), -3.05%. The growth inhibition in test [3] (setting [7]) is 11%; in test [3] (setting [8]), 12%; in test [3] (at 50.0 µM), 16.7%; in test [4] (setting [7]) it was 1%; in test [4] (setting [8]), 21%; in test [4] (at 50.0 µM) it was 49.1%. The growth inhibition is -2% in test [5] (setting [7]); 25% in test [5] (setting [8]); -4.75% in test [5] (at 50.0 µM); 3% in test [6] (setting [7]); 26% in test [6] (setting [8]); 66.5% in test [6] (at 50.0 µM).

As for `CCOC(=O)C1=C(Nc2ccc(Br)cc2)OC/C1=N\NC(=O)c1ccccc1O`, the growth inhibition in test [1] (setting [7]) is 11%; in test [1] (setting [8]), 11%; in test [1] (at 50.0 µM), 50.6%; in test [2] (setting [7]) it was -16%; in test [2] (setting [8]) it was -16%; in test [2] (at 50.0 µM), 53.5%. In addition, the growth inhibition is 7% in test [3] (setting [7]); 7% in test [3] (setting [8]); 71.6% (active) in test [3] (at 50.0 µM); 4% in test [4] (setting [7]); 4% in test [4] (setting [8]); 25.7% in test [4] (at 50.0 µM). Further, the growth inhibition in test [5] (setting [7]) was 1%; in test [5] (setting [8]) it was 1%; in test [5] (at 50.0 µM), 66.8%; in test [6] (setting [7]), 5%; in test [6] (setting [8]), 5%; in test [6] (at 50.0 µM) it was 67%.

On to `O=C(CNS(=O)(=O)Cc1ccccc1)NCC(=O)NNc1ccccc1`, for which the growth inhibition in test [1] (setting [7]) was 12%; in test [1] (setting [8]), 55%; in test [1] (at 50.0 µM) it was 59.5%; in test [2] (setting [7]), 1%; in test [2] (setting [8]) it was 29%; in test [2] (at 50.0 µM), 29.4%. The growth inhibition in test [3] (setting [7]) was -5%; in test [3] (setting [8]), 63%; in test [3] (at 50.0 µM), 58.2%; in test [4] (setting [7]) it was 12%; in test [4] (setting [8]), 40%; in test [4] (at 50.0 µM), 44.4%. Besides, the growth inhibition in test [5] (setting [7]) was 1%; in test [5] (setting [8]), 53%; in test [5] (at 50.0 µM), 20.1%; in test [6] (setting [7]), 31%; in test [6] (setting [8]), 76% (active); in test [6] (at 50.0 µM), 81.7% (active).
